Shown are actives, neighbours in structure and some others; about 12% of the full set was active somewhere.
HP1b chromo inh = HTS for Inhibitors of HP1-beta Chromodomain Interactions with Methylated Histone Tails; Chromobox protein homolog 1 (Homo sapiens), P83916; AlphaScreen HP1-beta / biotin-H3K9me3 peptide binding; Potency, µM (top dose mostly 114 µM), inactives show at the top dose activity change, negative = inhibition, actives largely listed as inhibitors; actives 0.56% (n = 390,000); further: nearly all actives have a fitted effect of over 70% in size
Target sequence (P83916 whole entry, looked up): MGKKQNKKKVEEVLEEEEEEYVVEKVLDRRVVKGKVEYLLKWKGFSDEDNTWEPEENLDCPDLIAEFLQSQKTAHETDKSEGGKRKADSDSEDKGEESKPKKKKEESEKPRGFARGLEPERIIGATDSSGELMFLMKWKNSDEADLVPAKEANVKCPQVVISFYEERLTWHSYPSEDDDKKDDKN
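Compound inhibition of the preformed complex between 50 nM HP1-beta and 50 nM biotinylated H3K9me3 peptide was read by AlphaScreen. Buffer was PBS pH 7.4 with 0.01% Tween-20. Incubations ran 30 min at room temperature, with 10 ug/mL donor/acceptor beads.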
L3MBTL1 inh = qHTS Assay for the Inhibitors of L3MBTL1 | Potency, µM (series often up to 57.1 µM), inactives show at the highest dose activity, negative = inhibition, most hits filed as inhibitors | Lethal(3)malignant brain tumor-like protein 1 (Homo sapiens), Q9Y468 | AlphaScreen L3MBTL1–H3K9me1 peptide binding | actives 0.66% (n = 230,000); further: on the % scale 0 is the no-effect control and ±100 the full control effect; nearly all actives have a fitted effect of over 60% in size
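AlphaScreen proximity signal between nickel-chelate acceptor and streptavidin donor beads (final 10 ug/mL) reports binding of 50 nM L3MBTL1 to 75 nM biotin-H3 K9me1 peptide; complex incubated with compounds 30 min at room temperature; cefsulodin titration as control.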
G9a inh = qHTS Assay for Inhibitors of Histone Lysine Methyltransferase G9a. Histone-lysine N-methyltransferase EHMT2 (Homo sapiens), Q96KQ7. G9a H3K9 monomethylation, AlphaScreen, 2 h. Potency, µM (top dose mostly 102 µM), without a hit: top-dose activity, negative = inhibition, most hits filed as inhibitors. actives 8.8% (n = 350,000). AID 504332, 2011; further: on the % scale 0 is the no-effect control and ±100 the full control effect; nearly all actives have a fitted effect of over 75% in size
Target sequence (Q96KQ7 913-1193 limits assumed): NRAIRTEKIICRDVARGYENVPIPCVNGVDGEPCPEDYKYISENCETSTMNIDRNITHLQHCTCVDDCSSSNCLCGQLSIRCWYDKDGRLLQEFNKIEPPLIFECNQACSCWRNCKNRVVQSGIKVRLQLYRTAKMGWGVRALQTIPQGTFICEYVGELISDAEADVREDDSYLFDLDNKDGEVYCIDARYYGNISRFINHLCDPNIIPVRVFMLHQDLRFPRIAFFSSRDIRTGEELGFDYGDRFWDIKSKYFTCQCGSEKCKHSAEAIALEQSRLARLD
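G9a (20 nM) preincubated 15 min RT with compounds, then 500 nM biotinylated H3K9 peptide and 20 uM SAM added; 2 h RT reaction. Monomethyl-H3K9 product detected by AlphaScreen with anti-H3K9me1 antibody, streptavidin donor and anti-rabbit IgG acceptor beads.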
JMJD2A Tudor = qHTS Assay for Inhibitors of JMJD2A-Tudor Domain; Lysine-specific demethylase 4A (Homo sapiens), O75164; AlphaScreen JMJD2A-Tudor / H3K4me3 peptide binding; Potency, µM (highest dose often 114 µM), for inactives: top-dose activity change, negative = inhibition, most hits filed as inhibitors; actives 4.4% (n = 390,000); AID 504339, 2011; further: on the % scale 0 is the no-effect control and ±100 the full control effect; nearly all actives have a fitted effect of over 50% in size
Sfp inh = qHTS Assay for Inhibitors of Bacillus subtilis Sfp phosphopantetheinyl transferase (PPTase); actives 3.5% (n = 310,000); Biochemical Sfp PPTase activity, qHTS; Potency, µM, without a hit: largest response in the series, negative = inhibition, actives largely listed as inhibitors; 4'-phosphopantetheinyl transferase ffp (Bacillus subtilis), Q9F4F7;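 further: the enzyme is Sfp with the accession as filed and its product quenches rhodamine fluorescence; 0% = enzyme reaction without inhibitor and -100% = no enzyme wells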
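Step 1, compound plus 15 nM Sfp-PPTase, 15 min, room temperature. Step 2, add rhodamine-CoA (5 uM) and BHQ-2-YbbR (12.5 uM). Step 3, read 525/598 nm fluorescence at 0 and 30 min.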
BAZ2B block = qHTS Assay for Inhibitors of BAZ2B | Potency, µM (highest dose often 114 µM), for the others: at the top dose activity change, negative = inhibition, most hits filed as inhibitors | actives 4.4% (n = 360,000) | AlphaScreen BAZ2B-H3K14Ac peptide displacement | Bromodomain adjacent to zinc finger domain protein 2B (Homo sapiens), Q9UIF8; further: on the % scale 0 is the no-effect control and ±100 the full control effect; nearly all actives have a fitted effect of over 60% in size
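AlphaScreen displacement: compounds (up to 110uM) incubated 30 min at room temperature with a preformed 50 nM BAZ2B/50 nM biotinylated H3K14Ac peptide complex in PBS pH 7.4 with Tween-20. Donor and acceptor beads at 10 ug/mL final added, 20 min light-protected before reading.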
The depositor's hits bear a star; ? = inconclusive; . = no result given; [ ] = remark or other dose. The call rests on the fitted dose curve; in most records, active means well fitted curve in the direction sought with a large enough effect; inconclusive means small, poorly fitted or top-dose-only effect, or another doubt; inactive means no such curve, though single readings can be large; an effect the other way counts as inactive or inconclusive. Potency means the concentration at half of the fitted maximal effect.

SMILES	HP1b chromo inh	L3MBTL1 inh	G9a inh	JMJD2A Tudor	Sfp inh	BAZ2B block
CCOC(=O)/C(C#N)=C/c1ccc(-c2ccccc2)o1	25%	.	5%[59 µM]	-11%	.	-33%
CCCCC/C=C\C\C=C/C=C/C=C/[C@@H](SC[C@H](NC(=O)CC[C@H](N)C(=O)O)C(=O)NCC(=O)O)[C@@H](O)CCCC(=O)O	.	.	3%[59 µM]	.	7%	.
Cc1cccc(NC(=O)CSc2nc(=O)n(Cc3ccncc3)c3c2CCC3)c1C	10%	.	15%[59 µM]	2%	.	0%
Cc1ccc(S(=O)(=O)CCNC(=O)Cc2ccccc2)cc1	-3%	5%	2%	20µM*	22%	-12%
Cc1cc(O)c(C(C)C)cc1NC(=O)Nc1ccc([N+](=O)[O-])cc1	-26%	.	.	?	.	.
CCOc1ccc(N2CC(C(=O)Nc3ccc(S(=O)(=O)N4CCCCC4)cc3)CC2=O)cc1 (stereo unspecified)	8%	-1%	40µM*	-24%	.	7%
CC(C)c1ccccc1NC(=O)c1cccc(NC(=O)c2ccccc2)c1	24%	.	?	-6%	14%	8%
CCn1c(SCC(=O)c2c(N)n(C3CC3)c(=O)[nH]c2=O)nc2cc(S(N)(=O)=O)ccc21	36%	-5%	-8%[12.7 µM]	-17%	.	9%
COc1ccc(NC(=O)N2CCCC3(CCN(C(=O)c4cccc(F)c4)CC3)C2)cc1	.	.	0%[12.7 µM]	.	0%	.
CC[n+]1c(/C=C/c2ccc(OC(C)=O)c(OC)c2)ccc2ccccc21	-27%	.	25µM*	?	-15%	-8%
Cc1ccc(S(=O)(=O)Nc2ccc(O)c3ccccc23)c(C)c1	50µM*	.	22µM*	45µM*	56µM*	45µM*
CC1=NNC(=O)c2ccccc2O1	27%	-2%	-137%[59 µM]	5µM*	?	50µM*
Cc1ccc(/C=N/Nc2cccc(C(=O)O)c2)s1	5%	-21%	?	?	-8%	-35%
O=[N+]([O-])c1nn(-c2ccc3c(c2)OCCO3)n(O)c1=Nc1ccccc1	-34%	-28%	?	45µM*	1%	40µM*
O=C(O)C1Nc2c(O)cc(Cl)c([N+](=O)[O-])c2C2C=CCC12 (stereo unspecified)	4.5µM*	0.32µM*	2.8µM*	11µM*	56µM*	1.4µM*
COCCN(C(=O)CSc1nnc(-c2ccc(C)c(C)c2)o1)c1c(N)n(CC(C)C)c(=O)[nH]c1=O	-3%	5%	79µM*	-11%	.	-3%
CC(Oc1ccccc1)C(=O)Nc1ccc(C(=O)OCc2cc(=O)n3ccsc3n2)cc1 (stereo unspecified)	1%	.	11%[59 µM]	-10%	.	-14%
CCOC(=O)c1c[nH]n(-c2ccc(C)cc2)c1=O	40%	-17%	50µM*	-15%	14%	-46%
Cc1ccc(S(=O)(=O)NN2C(=O)/C(=C/c3ccccn3)SC2=S)cc1	-4%	-9%	40µM*	-34%	-15%	-37%
OC(COc1ccc(Cl)cc1)CN1CCC(Cc2ccccc2)CC1 (stereo unspecified)	54%	.	28µM*	-18%	5%	-18%
COc1ccc(CNCCC(c2ccc(OC(C)C)cc2)c2ccccc2OC)cc1 (stereo unspecified)	9%	.	-6%[2.33 µM]	-31%	-18%	?
CC(C)(C)NC(=O)Cn1cc(S(=O)(=O)Cc2ccc(F)cc2)c2ccccc21	19%	.	7%[59 µM]	-14%	.	3%
COc1ccc(C(=O)NCCS(=O)(=O)N2CCN(Cc3ccccc3)CC2)cc1	10%	-1%	?	-17%	.	9%
Cc1cc(SCC(N)=O)nc(SCC(=O)c2ccccc2)n1	69%	-1%	28µM*	-4%[57.1 µM]	45µM*	2%
N#Cc1ccccc1OC1=NS(=O)(=O)c2ccccc21	.	.	.	-18%	.	.
SMILES	HP1b chromo inh	L3MBTL1 inh	G9a inh	JMJD2A Tudor	Sfp inh	BAZ2B block
CC(C)N1CCN(Cc2cc3ccccc3[nH]2)CC1CCO (stereo unspecified)	13%	5%	17%	-4%	24%	6%
COC(=O)c1ccccc1NC(=S)N(Cc1ccc2c(c1)OCO2)Cc1cc2ccc(C)cc2[nH]c1=O	28%	-13%	-3%[59 µM]	-13%[57.1 µM]	2%	-2%
O=C(Nc1ccc(S(=O)(=O)Nc2cnc3ccccc3n2)cc1)c1ccccc1Br	2%	.	1%[59 µM]	-12%	14%	-5%
O=C1C=C(Nc2cccc3cccnc23)c2ccccc2C1=O	?	?	35µM*	56µM*	-25%	56µM*
CCN1CCN(c2oc(-c3ccccc3C)nc2S(=O)(=O)c2ccccc2)CC1	-29%	-25%	35µM*	?	.	?
COC(C(=O)Nc1c(F)cccc1F)c1ccccc1 (stereo unspecified)	23%	6%	-7%	-1%	11%	2%
Cc1ccc(Cl)cc1OCC(=O)NCCOC(=O)Nc1sc(=S)n(C)c1C	-30%	-5%	?	-11%	-2%	-12%
S=c1[nH]nc(C2CCCCC2)n1/N=C/C=C/c1ccccc1	-34%	-13%	10µM*	79µM*	-2%	?
Cc1ccc2c(Cl)cc(Cl)c(OCC(=O)Nc3cccc(S(=O)(=O)N(C)C)c3)c2n1	36%	5%	17%[59 µM]	-1%	3%	5%
Cc1ccc(-n2ncc3c(N4CCCCCC4)ncnc32)cc1C	62%	.	8%[59 µM]	16%	.	46%
N#CC(C#N)=C1c2cc(S(=O)(=O)NCCO)ccc2-c2ccc(S(=O)(=O)NCCO)cc21	66%	.	.	-9%	56µM*	-17%
COc1ccc(CNC(=O)CN2CCN(S(=O)(=O)c3cc(Br)ccc3Br)CC2)cc1OC	6%	-2%	50µM*	-27%	.	-4%
O=C(NS(=O)(=O)c1ccccc1Cl)c1ccc[nH]1	.	-17%	79µM*	.	1%	-9%
COc1ccccc1CCNC(=O)CCc1c(C)c2cc3c(C)coc3cc2oc1=O	36%	.	-21%[59 µM]	-24%	.	-11%
O=C(O)c1ccc(-c2nc(-c3ccccc3)c(-c3ccccc3)[nH]2)cc1	40µM*	-6%	-2%[59 µM]	79µM*	8%	?
Fc1cc2[nH]c(=S)[nH]c2c(Br)c1N1CCSCC1	?	.	10µM*	-25%	50µM*	-26%
O=S(=O)(c1ccccc1)N1CCN(CC(O)COc2ccc3c(c2)CCC3)CC1 (stereo unspecified)	2%	.	?	-24%	10%	-22%
CN(C)S(=O)(=O)c1cccc(NC(=O)c2cc(-c3cccs3)nn2-c2cccc(Cl)c2)c1	11%	-11%	-18%[59 µM]	-28%	3%	-9%
